Over roughly 33,000 sequences, “E-score (-0.5 to 0.5)” has its median near -0.035; the highest 2% begin near 0.35. The entries come from a sample that favours the highest values as a whole.
These sequences were tested against T1, Pdr3 (UniProt P33200) (assay: PBM E-score (8-mer binding enrichment) (E-score (-0.5 to 0.5)); higher = stronger / more preferred TF binding). Details: protein concentration: 200 nM; construct: GST-full length.
T1 sequence: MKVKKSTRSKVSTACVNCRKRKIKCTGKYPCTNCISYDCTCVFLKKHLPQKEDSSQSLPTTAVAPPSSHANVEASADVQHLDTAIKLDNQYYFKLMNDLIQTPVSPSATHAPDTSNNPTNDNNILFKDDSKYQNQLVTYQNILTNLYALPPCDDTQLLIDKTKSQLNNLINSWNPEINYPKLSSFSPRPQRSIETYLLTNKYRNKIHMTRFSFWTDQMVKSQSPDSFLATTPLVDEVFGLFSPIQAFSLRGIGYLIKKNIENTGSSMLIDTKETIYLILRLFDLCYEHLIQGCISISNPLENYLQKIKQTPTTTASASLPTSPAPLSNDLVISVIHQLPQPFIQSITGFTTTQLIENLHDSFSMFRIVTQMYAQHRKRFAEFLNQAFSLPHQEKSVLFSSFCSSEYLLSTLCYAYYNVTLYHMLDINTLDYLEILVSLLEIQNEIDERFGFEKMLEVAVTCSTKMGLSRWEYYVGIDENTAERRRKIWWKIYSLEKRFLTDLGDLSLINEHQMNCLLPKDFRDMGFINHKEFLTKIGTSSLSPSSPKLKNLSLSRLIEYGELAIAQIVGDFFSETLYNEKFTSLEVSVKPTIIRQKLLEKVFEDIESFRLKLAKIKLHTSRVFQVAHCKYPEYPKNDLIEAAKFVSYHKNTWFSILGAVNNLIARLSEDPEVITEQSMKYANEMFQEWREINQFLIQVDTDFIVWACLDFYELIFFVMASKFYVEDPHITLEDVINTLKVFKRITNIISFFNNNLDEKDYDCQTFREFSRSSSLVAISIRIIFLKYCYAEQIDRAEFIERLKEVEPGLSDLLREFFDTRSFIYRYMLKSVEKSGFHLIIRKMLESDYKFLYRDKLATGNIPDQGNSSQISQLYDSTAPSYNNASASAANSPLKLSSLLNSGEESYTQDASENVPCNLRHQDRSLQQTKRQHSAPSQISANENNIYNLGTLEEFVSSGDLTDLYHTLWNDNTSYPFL
Outline: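 Detection of bound protein used fluorescent anti-GST, with scans normalised by masliner. The proteins were GST-tagged yeast transcription factors applied at about 100-200 nM to universal all-10-mer Agilent arrays made double-stranded by primer extension. Each ungapped eight-base word, pooled with its reverse complement, was scored with an E-score from the Universal PBM Analysis Suite.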

| Sequence | PBM E-score |
| --- | --- |
| CAATCCGG | 0.394 |
| ATACTCCC | 0.127 |
| AGCCGGTC | -0.0317 |
| AAATTCCA | 0.0847 |
| ACTGGAAC | 0.0779 |
| ACGGAATG | 0.432 |
| ACTCCCCG | 0.306 |
| GGATTTGA | -0.0356 |
| GTCTCTTA | 0.0669 |
| CACCTGCA | -0.142 |
| ACGCCGAT | -0.0606 |
| GGGCGGGA | 0.35 |
| CGGAACAA | 0.476 |
| AACACGGG | 0.116 |
| CCTAGGTA | -0.174 |
| ACGGGATC | 0.275 |
| ACGACGGA | 0.328 |
| AGGATCAC | -0.231 |
| ATCCGTGC | 0.267 |
| CCCCGGCA | 0.189 |
| AGGCACGC | 0.049 |
| CACACGGA | 0.304 |
| CAACTTTA | -0.0602 |
| AGCGGAGA | 0.232 |
| ATCGCGGA | 0.282 |
| AACTTAAT | 0.115 |

| Sequence | PBM E-score |
| --- | --- |
| CGGAATTA | 0.43 |
| TGCGCCAA | 0.053 |
| GCCGGCAC | 0.392 |
| AGCTGTTG | -0.0549 |
| CCTACTCG | 0.101 |
| ACCTTCCG | 0.394 |
| ACAGTGAC | 0.0756 |
| GTGCCCAA | -0.0202 |
| GCCTCGGA | 0.308 |
| CACGGACG | 0.324 |
| CCGCCGTC | 0.168 |
| CAGAACAA | 0.0215 |
| CCGGAAGC | 0.444 |
| CCGCTAGG | 0.0934 |
| GCTACGAC | 0.0127 |
| CGGAACAC | 0.483 |
| GCTCCGAA | 0.361 |
| CAGCGGAC | 0.176 |
| GGAAGACC | 0.202 |
| CGGATTCC | 0.454 |
| GTCCGGCA | 0.295 |
| CCCCGGAC | 0.33 |
| GCCGGGCC | 0.12 |
| CGGCGGTC | 0.145 |
| AGATGCGC | 0.0125 |
| AGAGGATG | 0.0386 |

| Sequence | PBM E-score |
| --- | --- |
| ATCTTCCA | -0.196 |
| GCCGGCTA | 0.248 |
| CGATCTGA | 0.0713 |
| AGATTCCC | 0.198 |
| CGACCGGC | 0.161 |
| CCGGATAG | 0.347 |
| AGTTCAAG | 0.0398 |
| CCCGTGGC | 0.233 |
| CGCTTCGC | -0.0359 |
| CCCCCCGG | 0.132 |
| CTGCTCCC | -0.0396 |
| GCTATTCA | 0.0956 |
| CATTTCCG | 0.411 |
| CCCGTGGA | 0.395 |
| ATAACTGA | 0.00191 |
| GCGGAAGA | 0.393 |
| AGAGGGGC | -0.138 |
| CAGGAACA | -0.0115 |
| AATCTGCT | -0.15 |
| ATGCCCTC | -0.0557 |
| CTACTTGA | -0.238 |
| CGGTGCCA | -0.115 |
| AGCTCCGC | 0.287 |
| CCGGCGGA | 0.449 |
| GCCGTGAC | 0.133 |
| CTCCTCAA | -0.152 |

| Sequence | PBM E-score |
| --- | --- |
| AAGTGAGG | -0.173 |
| AGGATCTA | -0.352 |
| AGCCCCAT | -0.0914 |
| GTCGGAAA | 0.416 |
| AGCGGGAA | 0.232 |
| AGATCCAG | 0.112 |
| AGCAATGA | -0.0334 |
| AATACGGA | 0.351 |
| TAGGAACA | -0.0452 |
| CTCACGGA | 0.325 |
| GCGTGGAA | 0.0102 |
| TATCGGCA | 0.101 |
| AGGAAAGC | -0.105 |
| ATTCAAAA | 0.0638 |
| AGAACCGA | 0.0498 |
| AGGCAGCA | -0.0599 |
| GGCACCCC | -0.0993 |
| ACAACGGG | 0.221 |
| TGGATCAA | -0.168 |
| GTATCTAA | 0.0522 |
| CCACTCTA | -0.0753 |
| CTTTCTAC | -0.16 |
| GCCTTCCC | -0.1 |
| CACGCGTG | 0.283 |
| CCCGCCCG | 0.372 |
| AGATTGTC | 0.0868 |

| Sequence | PBM E-score |
| --- | --- |
| GAACGGAC | 0.259 |
| CAAGGCGA | -0.174 |
| TGCGGAAA | 0.357 |
| CTGTCGCC | 0.0223 |
| ACTCCGCC | 0.343 |
| GACGCCTA | -0.228 |
| CCGGACAC | 0.366 |
| CCCGAAAA | 0.191 |
| ATGGATAC | -0.0299 |
| AAAGACTA | -0.113 |
| AATCGTCA | -0.112 |
| CATTTCCC | 0.203 |
| TAACACGA | 0.0333 |
| AAGGCTTG | -0.0886 |
| ATCGCCGG | 0.373 |
| GACGCGGC | 0.0937 |
| ATGCCGGG | 0.245 |
| CATTTCTC | 0.0391 |
| GCGCGCGA | 0.308 |
| CTTCCGAA | 0.385 |
| AGATGGAG | -0.127 |
| CCGGCACC | 0.369 |
| AATCGGAC | 0.212 |
| AACCGCGT | 0.141 |
| GACGGACC | 0.33 |
| TAGGGTGA | 0.00768 |

| Sequence | PBM E-score |
| --- | --- |
| GGCCTTCA | 0.0249 |
| CGGCCGGA | 0.396 |
| AAGTGCTC | -0.107 |
| TCGGACCA | 0.292 |
| ATCTGGTC | -0.051 |
| CCGGGTCG | 0.378 |
| CACCCAAG | -0.071 |
| GTGACGGA | 0.31 |
| CAGACCCG | 0.279 |
| ACGGAAGT | 0.393 |
| TCCCCCGA | 0.0813 |
| ACCGGGTC | 0.184 |
| CGGCGCCA | 0.171 |
| CATCCGCC | 0.345 |
| CCTCGGAA | 0.442 |
| GCACCGGA | 0.377 |
| CCCGCATC | 0.0416 |
| CAGCCGAA | 0.0741 |
| AGCTTCCC | -0.0703 |
| ACATCCCC | 0.245 |
| CCCCGCAG | 0.225 |
| CCGGGGGA | 0.311 |
| ATCCGGTG | 0.35 |
| CCCTGAGA | -0.165 |
| ATCAGGAT | 0.113 |
| GACTAGAA | -0.203 |

| Sequence | PBM E-score |
| --- | --- |
| ATTCCTGG | 0.0168 |
| AGATCCCT | -0.142 |
| ACTCCGGG | 0.369 |
| CGGTCGAG | -0.014 |
| GCGCGGCC | 0.219 |
| ACGGGACA | 0.311 |
| TCCCCGAA | 0.232 |
| ACGAGGCC | -0.0311 |
| CGGATAAC | 0.333 |
| ATCCGGCG | 0.323 |
| ATGTACCG | -0.0139 |
| GTAGTGAC | 0.0971 |
| AGCCGCGC | 0.236 |
| CCCGGAAC | 0.467 |
| GGTCCGGA | 0.413 |
| ACAGTTCC | 0.387 |
| ACCTGGCC | 0.162 |
| GGAGTCAC | -0.0786 |
| ATCTCCTA | -0.245 |
| ACGTCTCG | -0.0164 |
